PubChem BioAssay (NCATS)
Values without a mark were called inactive. Records with an inconclusive call do not appear. Where a call stands in place of a potency, no number is given. The source made the active and inactive calls. Calls follow the shape of the dose curve; as a rule, active = well fitted curve in the direction sought with a large enough effect; inconclusive = small, poorly fitted or top-dose-only effect, or another doubt; inactive = no such curve, though single readings can be large; an effect the other way counts as inactive or inconclusive. Where a SMILES comes first, the peptide text is derived from it. [ ]: non-standard residue; d: D form. ξ: configuration not given here. ξTyr(βOH) = NC(C(=O)O)C(O)c1ccc(O)cc1

Key:
[1] = target: Glutathione peroxidase 1 (Homo sapiens) (UniProt P07203); experiment: Primary qHTS Assay for Inhibitors of Recombinant Selenoprotein Glutathione Peroxidase 1 (GPX1) (AID 1845191); also: nearly all actives have a fitted effect of over 65% in size
Sequence of Glutathione peroxidase 1 (Homo sapiens) (P07203 whole entry, looked up): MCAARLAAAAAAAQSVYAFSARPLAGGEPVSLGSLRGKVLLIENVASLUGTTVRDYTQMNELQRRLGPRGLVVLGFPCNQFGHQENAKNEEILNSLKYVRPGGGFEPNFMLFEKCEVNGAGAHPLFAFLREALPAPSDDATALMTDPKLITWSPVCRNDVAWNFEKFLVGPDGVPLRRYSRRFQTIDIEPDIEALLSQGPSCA
Outline: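 GPX1 10 nM, GR 100 nM, GSH 1 mM, NADPH 0.5 mM, CHP 0.5 mM (final). 30-min cpd preincubation, RT. Ex340/Em450 read t=0, t=15 min.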

[2] = target: Phospholipid hydroperoxide glutathione peroxidase GPX4 (Homo sapiens) (UniProt P36969); experiment: Primary qHTS Assay for Inhibitors of Recombinant Selenoprotein Glutathione Peroxidase 4 (GPX4) (AID 1845192); also: nearly all actives have a fitted effect of over 65% in size; as to activity change, negative = inhibition: series mostly up to about 50 µM
Sequence of Phospholipid hydroperoxide glutathione peroxidase GPX4 (Homo sapiens) (P36969 whole entry, looked up): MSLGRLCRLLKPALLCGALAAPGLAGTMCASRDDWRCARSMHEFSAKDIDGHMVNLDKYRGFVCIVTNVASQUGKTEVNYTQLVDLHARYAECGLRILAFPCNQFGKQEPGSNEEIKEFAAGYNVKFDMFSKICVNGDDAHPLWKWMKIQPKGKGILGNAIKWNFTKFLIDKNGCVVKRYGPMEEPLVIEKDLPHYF
Outline: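 qHTS, GR-coupled: GPX4 200 nM + cpd 30 min RT → GSH 1 mM, NADPH 0.5 mM, GR 100 nM → CHP 0.5 mM start; fluor 340/450 at t0 and t15 min; no-enzyme wells as control.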

[3] = target: Luciferin 4-monooxygenase (Photinus pyralis) (UniProt P08659); experiment: Primary firefly luciferase (FLuc) qHTS assay for identification of artifact compounds. (AID 1845220); also: nearly all actives have a fitted effect of over 60% in size; as to activity change, negative = inhibition: series mostly up to about 54 µM
Outline: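 Reaction readout was CCD-imaged luminescence, taken 5 min after adding 10 nM purified firefly enzyme to compound-treated wells holding 10 uM luciferin and ATP in pH 7.6 buffer.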

[4] = Primary fluorescence-based thiol-reactive (MSTI) qHTS assay for identification of artifact compounds. (AID 1845221); also: nearly all actives have a fitted effect of over 65% in size; also: potency is read from the fitted curve at half-maximal effect;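 as to activity change, negative = thiol reactive: series mostly up to about 54 µM; thiol-reactive compounds lower the probe fluorescence signal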
Outline: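 Curve-fitted percent inhibition (4-parameter Hill) derived from fluorescence, Ex 525/Em 598 nm, scaled with Acetyl-MSTI and MSTI; 1 h incubation at room temperature.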

[5] = tested on: Nanoluciferase (engineered Oplophorus gracilirostris luciferase); experiment: Primary Nanoluciferase (NLuc) qHTS assay for identification of artifact compounds. (AID 1845222);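 also: NLuc secreted into diluted conditioned medium of S16 cells; series mostly up to about 54 µM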
Outline: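 Concentration-response data were obtained by luminescence after 5 min with Nano-Glo substrate at 1:100. The enzyme was diluted S16 NLuc-expressing cell medium, preincubated with compound for 15 min at RT. Curves were fitted with a 4-parameter Hill model.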

[6] = Primary redox qHTS assay for identification of artifact compounds. (AID 1845223)
Outline: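 Redox-cycling detection via DTT (250 uM final) oxidation coupled to Amplex Red (25 uM)/HRP (250 mU/mL) in HBSS. 15 min preincubation plus 30 min after DTT, room temperature. Ex/Em 525/598 nm; 4-parameter Hill fit against DMSO and 10 uM DA3003.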

| Structure (SMILES) | Potency [1] | Potency [2] | Potency [3] | Potency [4] | Potency [5] | Potency [6] | outcome [3] | activity change, negative = thiol reactive [4] | activity, negative = inhibition [5] | redox activity (% of DA3003) [6] | outcome [1] | activity change, negative = inhibition [2] |
| --- | --- | --- | --- | --- | --- | --- | --- | --- | --- | --- | --- | --- |
| O=C(O)CCc1ccc(NCc2cccc3c2CCCN3CCOc2ccccc2)cc1F | inactive | inactive | inactive | 1.5 µM (active) | inactive | inactive | – | – | – | – | – | – |
| CCOc1nc2c(N)ncnc2n1CC | inactive | inactive | inactive | inactive | inactive | inactive | – | – | – | – | – | – |
| COC(=O)[C@H](O)[C@H]1C(C)(C)[C@H](OC(C)=O)[C@@]2(O)C(=O)[C@]1(C)C1CC[C@]3(C)C(CC(=O)O[C@H]3c3ccoc3)[C@]13O[C@@H]32 (stereo partly specified) | inactive | inactive | inactive | inactive | inactive | inactive | – | – | – | – | – | – |
| Cc1ccccc1-n1nc(-c2c(-c3ccc(F)cc3)nn3c2NC[C@@H](CO)C3)ccc1=O | inactive | inactive | inactive | inactive | inactive | inactive | – | – | – | – | – | – |
| CC(O)C(=O)/C=C/C=C/C(=O)OC1C=C2COC(=O)C2(O)C2(C)CCCC(C)(C)C12 (stereo unspecified) | inactive | inactive | inactive | inactive | inactive | inactive | – | – | – | – | – | – |
| O=C(OC[C@H]1O[C@H](O[C@H]2CO[C@H](CO)[C@@H](O)[C@@H]2O)[C@H](O)[C@@H](O)[C@H]1O)c1ccccc1 | inactive | inactive | inactive | inactive | inactive | inactive | – | – | – | – | – | – |
| CC(C)c1ccc2c(c1)C(O)CC1C(C)(C(=O)O)CCCC21C (stereo unspecified) | inactive | inactive | inactive | inactive | inactive | inactive | – | – | – | – | – | – |
| C/C=C(/C)C(=O)OC1C(OC(C)=O)C23C(O)OC4(CCC5C6(C)CCC(OC7OC(C(=O)O)C(O)C(OC8OC(CO)C(O)C(O)C8OC8OC(C)C(O)C(O)C8OC8OCC(O)C(O)C8O)C7OC7OC(CO)C(O)C(O)C7O)C(C)(C)C6CCC5(C)C4(C)CC2OC(C)=O)C3CC1(C)C (stereo unspecified) | inactive | inactive | – | – | – | – | inactive [at 11.6 µM] | 196% [at 11.5 µM] | 0.798% [at 11.6 µM] | 6.91% [at 11.5 µM] | – | – |
| O=C(O)CC(CCc1ccccc1)OC1OC(CO)C(O)C(O)C1O (stereo unspecified) | inactive | inactive | inactive | 5.21 µM (active) | inactive | inactive | – | – | – | – | – | – |
| COc1cc(CCCO)ccc1O[C@@H]1O[C@H](CO)[C@@H](O)[C@H](O)[C@H]1O | inactive | inactive | inactive | 16.5 µM (active) | inactive | inactive | – | – | – | – | – | – |
| CC(C)C1NC(=O)CNC(=O)C2CCCN2C(=O)C(Cc2c[nH]c3ccccc23)NC(=O)CNC(=O)C(C(O)c2ccc(O)cc2)NC(=O)CNC1=O (stereo unspecified) (cyclo(G[ξTyr(βOH)]GWPGV); configuration not given here) | inactive | inactive | inactive | inactive | inactive | inactive | – | – | – | – | – | – |
| C/C=C(\C)C(=O)OC1C2(O)CC3=C4CC(=O)OC(c5ccoc5)C4(C)CCC3C(C)(C2=O)C(C(OC(C)=O)C(=O)OC)C1(C)C (stereo unspecified) | inactive | inactive | inactive | inactive | inactive | inactive | – | – | – | – | – | – |
| O=C(O)[C@H]1Cc2ccccc2CN1 | – | – | – | – | – | – | inactive [at 6.45 µM] | -3.73% [at 6.41 µM] | 0% [at 6.45 µM] | -3.86% [at 6.41 µM] | inactive [at 4.49 µM] | 3.24% [at 4.52 µM] |
| CC(C)Oc1ccc(-c2nc(-c3cccc4c3CCC4NCCC(=O)O)no2)cc1C#N (stereo unspecified) | inactive | inactive | inactive | inactive | inactive | inactive | – | – | – | – | – | – |
| C[C@@H]1O[C@@H](O[C@H]2[C@H](OC(=O)[C@]34CCC(C)(C)C[C@H]3C3=CCC5[C@@]6(C)C[C@@H](O)[C@@H](O)[C@@](C)(CO)C6[C@H](O)C[C@@]5(C)[C@]3(C)CC4)OC[C@H](O)[C@@H]2O)[C@H](O)[C@H](O)[C@H]1O[C@@H]1OC[C@@H](O)[C@H](O[C@H]2O[C@H](C)[C@@H](O)[C@H](O)[C@@H]2O)[C@H]1O (stereo partly specified) | inactive | inactive | – | – | – | – | inactive [at 11.6 µM] | 381% [at 11.5 µM] | 4.47% [at 11.6 µM] | 18.5% [at 11.5 µM] | – | – |
| CC(=O)OC[C@]12[C@@H](OC(=O)c3ccoc3)C[C@@H]3[C@@H](OC(C)=O)[C@]1(OC3(C)C)[C@@](C)(O)C[C@H](OC(=O)c1ccoc1)[C@@H]2OC(=O)c1ccoc1 | inactive | inactive | inactive | inactive | inactive | inactive | – | – | – | – | – | – |
| CC(=O)OC1C(O)C(C)(O)C(/C=C/C(=O)O)C2(C)CCCC(C)(C)C12 (stereo unspecified) | inactive | inactive | inactive | inactive | inactive | inactive | – | – | – | – | – | – |
| C=C1CCC2C(C)(C(=O)O)CCCC2(C)C1CC/C(C)=C\CO (stereo unspecified) | inactive | inactive | inactive | inactive | inactive | inactive | – | – | – | – | – | – |
| CC(=O)N[C@H]1[C@H](O[C@H]2CC[C@]3(C)C4CC=C5[C@@H]6CC(C)(C)CC[C@]6(C(=O)O)[C@H](O)C[C@@]5(C)[C@]4(C)CC[C@H]3C2(C)C)O[C@H](CO)[C@@H](O)[C@@H]1O (stereo partly specified) | inactive | inactive | inactive | inactive | inactive | inactive | – | – | – | – | – | – |
| CN1CCN(C(=O)c2cc3cc(Cl)ccc3[nH]2)CC1 | inactive | inactive | inactive | inactive | inactive | inactive | – | – | – | – | – | – |
| C/C=C(\C)C(=O)O[C@H]1C=CC(=O)O[C@H]1/C=C/[C@H](O)[C@@H](C)O | inactive | inactive | inactive | inactive | inactive | inactive | – | – | – | – | – | – |
